A short description of assay [1]: ATG_NFI_CIS: Attagene CIS-FACTORIAL HepG2 Assay for human Nuclear Factor I (NFI) (AID 2282989). To be noted: HepG2 cis-regulatory reporter, NFI response element transcription; actives raise or lower the signal. Summed up: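 Reporter transcription driven by endogenous transcription factors in HepG2 cells; 24 h treatment. Quantitation by labelled RT-PCR fragments on capillary electrophoresis, gain- or loss-of-signal relative to DMSO.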

Assay [2] addresses Myc proto-oncogene protein (Homo sapiens) (UniProt P01106). In words: ATG_Myc_CIS: Attagene CIS-FACTORIAL HepG2 Assay for human Myelocytomatosis (Myc) Proto-Oncogene Transcription Factor (AID 2282990). To be noted: HepG2, Attagene cis-reporter transcription factor activity; actives raise or lower the signal. Summed up:
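HepG2 cells transiently transfected with multiple cis-promoter-driven reporter transcription units, so endogenous TF activity is read. After 24 h compound exposure, reporter mRNA was quantified by RT-PCR, 6-FAM labelling, HpaI digestion and capillary electrophoresis; bidirectional fit versus DMSO.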

A short description of assay [3]: ATG_NF_kB_CIS: Attagene CIS-FACTORIAL HepG2 Assay for human Nuclear Factor Kappa B (NF-kB) (AID 2282991). To be noted: HepG2 Attagene cis-factorial NF-kB reporter mRNA; actives raise or lower the signal. Summed up:
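Read-out: reporter transcript levels quantified by RT-PCR plus capillary electrophoresis of 6-FAM-labelled, HpaI-cut fragments. Transfected HepG2 cells, 24 h compound exposure, endogenous NF-kB-driven cis element; gain or loss scored versus DMSO.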

A short description of assay [4]: ATG_NRF2_ARE_CIS: Attagene CIS-FACTORIAL HepG2 Assay for human Nuclear Factor Erythroid 2 Related Factor 2 (NFR2) response to Antioxidant Response Elements (ARE) (AID 2282992).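 For AC50: reporter mRNA level measured by RT-PCR and capillary electrophoresis fluorescence.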 The following applies: HepG2 Attagene ARE/NRF2 reporter, transcription factor activity; actives raise or lower the signal. Summed up:
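Fluorescence intensity of reporter-specific cDNA fragments, separated by capillary electrophoresis, reflects mRNA induction in transfected HepG2 cells at 24 h. Activity is fitted bidirectionally, DMSO serving as baseline.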

Assay [5] in a line: ATG_Oct_MLP_CIS: Attagene CIS-FACTORIAL HepG2 Assay for human Octamer-Binding Transcription Factor (Oct) (AID 2282993). To be noted: HepG2 Attagene cis-factorial Oct reporter, mRNA; actives raise or lower the signal. Summed up:
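Transfected HepG2 cells, 24 h treatment. Reporter mRNA quantified by RT-PCR–capillary electrophoresis; bidirectional fitting against DMSO.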

The target of assay [6] is Cellular tumor antigen p53 (Homo sapiens) (UniProt P04637). Nature of the assay: ATG_p53_CIS: Attagene CIS-FACTORIAL HepG2 Assay for human p53 Transcription Factor (AID 2282994). The following applies: HepG2 p53 cis-element reporter, Attagene mRNA; actives raise or lower the signal. Summed up:
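Transiently transfected HepG2 (multiple cis reporter transcription units); exposure 24 h; reporter RNA via RT-PCR, 6-FAM extension, 2 h HpaI digest at 37 C, CE detection; DMSO baseline.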

A short description of assay [7]: BSK_3C_TissueFactor: BioMAP Diversity Plus: 3C Assay for Tissue Factor Biomarker Activity (AID 2282997). To be noted: BioMAP 3C HUVEC, tissue factor biomarker readout; actives raise or lower the signal. Summed up:
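After a 24 h chemical exposure of primary human umbilical vein endothelial cells, Tissue Factor levels were quantified by ELISA.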

Assay [8] in a line: BSK_3C_uPAR: BioMAP Diversity Plus: 3C Assay for Urokinase-type plasminogen activator receptor (uPAR) Biomarker Activity (AID 2282998). The following applies: BioMAP 3C HUVEC, uPAR biomarker ELISA; actives raise or lower the signal. Summed up:
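Readout: ELISA for surface uPAR. System: human umbilical vein endothelial primary cells, 24 h after chemical exposure. Analysis: bidirectional fit, DMSO baseline.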
Background: ELISA stands for enzyme-linked immunosorbent assay.

Assay [9] can be described thus: BSK_3C_VCAM1: BioMAP Diversity Plus: 3C Assay for Vascular cell adhesion molecule 1 (VCAM1) Biomarker Activity (AID 2282999). To be noted: BioMAP 3C HUVEC, VCAM1 ELISA, cytokine-stimulated; actives raise or lower the signal. Summed up:
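Vascular primary endothelium (human umbilical vein) was exposed to chemicals and assayed 24 h later. VCAM-1 levels came from ELISA, with DMSO serving as baseline for bidirectional fitting.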

Assay [10] in a line: BSK_4H_Eotaxin3: BioMAP Diversity Plus: 4H Assay for Eotaxin 3 Biomarker Activity (AID 2283000).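 For Outcome: CCL26 protein level quantified by ELISA in parallel with SRB cytotoxicity check.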 The following applies: primary human endothelial cells (HUVEC); actives raise or lower the signal. Summed up: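 Chemicals were added to human umbilical vein endothelium cultures, and Eotaxin-3 was quantified by ELISA at 24 h. Values were derived by bidirectional fitting with DMSO serving as negative control and activity baseline.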

Assay [11] deals with human Peroxisome Proliferator-activated Receptor alpha (PPARa), PPARA (gene 5465) (UniProt Q07869). Nature of the assay: ATG_PPARa_TRANS: Attagene TRANS-FACTORIAL HepG2 Assay for human Peroxisome Proliferator-activated Receptor alpha (PPARa) (AID 2283001; active = hit-call score of the fitted dose curve at least 0.9, where 1 is the maximum). Summed up: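 Cells (HepG2) are transfected with multiple reporter transcription units, exposed to chemical for 24 h, then total RNA is reverse-transcribed and amplified. Labelled products are quantified by capillary electrophoresis; induction is referenced to DMSO.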

Assay [12] deals with human Peroxisome Proliferator-activated Receptor delta (PPARd), PPARD (gene 5467) (UniProt Q03181). In words: ATG_PPARd_TRANS: Attagene TRANS-FACTORIAL HepG2 Assay for human Peroxisome Proliferator-activated Receptor delta (PPARd) (AID 2283002; active = hit-call score of the fitted dose curve at least 0.9, where 1 is the maximum). Summed up:
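HepG2 cells transiently transfected with multiplexed GAL4-UAS reporter units and exogenous chimeric NR-Gal4 proteins; 24 h compound exposure. Reporter mRNA measured by RT-PCR, 6-FAM labelling, HpaI digestion and capillary electrophoresis; gain of signal versus DMSO.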

Read-out in assay [13]: Intercellular Adhesion Molecule 1 (ICAM1), ICAM1 (gene 3383)
In words: BSK_3C_ICAM1: BioMAP Diversity Plus: 3C Assay for Intercellular Adhesion Molecule 1 (ICAM1) Biomarker Activity (AID 2283003). The following applies: primary human endothelial cells (HUVEC); actives raise or lower the signal. Summed up:
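ELISA readout of ICAM1 in human umbilical vein endothelial cells in the 3C system, taken 24 h post-dose. Gain or loss of signal versus DMSO was fitted in both directions, with SRB total-protein staining run in parallel.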

Assay [14] can be described thus: BSK_3C_Proliferation: Cell Proliferation Assessment in the BioMAP Diversity Plus: 3C Assay (AID 2283006).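 For AC50: potency may reflect either rise or fall in cell number versus DMSO.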 To be noted: primary human endothelial cells (HUVEC). Summed up:
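Proliferation as total protein: sulforhodamine B (0.1%) stain of TCA-fixed subconfluent human umbilical vein endothelial cells, absorbance 560 nm, 48 h after dosing. Activity fitted in both directions against DMSO baseline.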

For assay [15], the target named is Peroxisome proliferator-activated receptor gamma (Homo sapiens) (UniProt P37231). In words: ATG_PPARg_TRANS: Attagene TRANS-FACTORIAL HepG2 Assay for human Peroxisome Proliferator-activated Receptor-gamma (PPARg) (AID 2283007; active = hit-call score of the fitted dose curve at least 0.9, where 1 is the maximum). Summed up: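 Read-out: reporter mRNA induction, detected by fluorescence after RT-PCR and capillary electrophoresis. Transiently transfected human HepG2 liver cells carrying a chimeric NR-Gal4 construct were dosed for 24 h; activity was fitted upward relative to DMSO.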

In assay [16] the target is human Retinoic Acid Receptor gamma (RARg), RARG (gene 5916) (UniProt P13631). Nature of the assay: ATG_RARg_TRANS: Attagene TRANS-FACTORIAL HepG2 Assay for human Retinoic Acid Receptor gamma (RARg) (AID 2283009; active = hit-call score of the fitted dose curve at least 0.9, where 1 is the maximum). Summed up:
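Transactivation of exogenous RARg-Gal4 fusion measured as reporter transcript induction after 24 h in transfected HepG2 cells. RNA reverse-transcribed, amplified, fluorescently labeled and resolved by capillary electrophoresis; increase relative to DMSO.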

The target in assay [17] is Nuclear receptor subfamily 1 group I member 2 (Homo sapiens) (UniProt O75469). Nature of the assay: ATG_PXR_TRANS: Attagene TRANS-FACTORIAL HepG2 Assay for human Pregnane X Receptor (PXR) (AID 2283008; active = hit-call score of the fitted dose curve at least 0.9, where 1 is the maximum). Summed up: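 Transient HepG2 transfectants carrying multiplexed reporter transcription units; PXR activity read through a Gal4 chimera. 24 h exposure. RT-PCR/CE fluorescence; upward curve fit referenced to DMSO.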

The target in assay [18] is human RAR-related Orphan Receptor beta (RORb), RORB (gene 6096) (UniProt Q92753). Nature of the assay: ATG_RORb_TRANS: Attagene TRANS-FACTORIAL HepG2 Assay for human RAR-related Orphan Receptor beta (RORb) (AID 2283010; active = hit-call score of the fitted dose curve at least 0.9, where 1 is the maximum). Summed up:
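Read-out is reporter mRNA induction, quantified by RT-PCR with fluorescent capillary electrophoresis, 24 h post-dose in transiently transfected HepG2 expressing exogenous NR-Gal4 chimera. Activity fitted upward versus DMSO.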

Assay [19] addresses human Retinoic Acid Receptor beta (RARb), RARB (gene 5915) (UniProt P10826). Nature of the assay: ATG_RARb_TRANS: Attagene TRANS-FACTORIAL HepG2 Assay for human Retinoic Acid Receptor beta (AID 2283004; active = hit-call score of the fitted dose curve at least 0.9, where 1 is the maximum). Summed up: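 Transient transfection of HepG2 with multiple reporter units → chemical dosing, 24 h → total RNA isolation → RT with oligo(dT) → reporter-specific PCR, 6-FAM primer extension, HpaI digest → capillary electrophoresis. Positive direction vs DMSO control.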

The target of assay [20] is Retinoic acid receptor alpha (Homo sapiens) (UniProt P10276). Nature of the assay: ATG_RARa_TRANS: Attagene TRANS-FACTORIAL HepG2 Assay for human Retinoic Acid Receptor alpha (RARa) (AID 2283005; active = hit-call score of the fitted dose curve at least 0.9, where 1 is the maximum;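 for AC50: potency for increased reporter signal meaning RARa activation over DMSO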). Summed up:
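HepG2 cells transiently transfected with multiple reporter units expressing chimeric RARα-GAL4 fusion, with GAL4-UAS-driven reporters. After 24 h compound exposure, reporter mRNA induction quantified by RT-PCR and capillary electrophoresis with fluorescent labeling; gain-of-signal fitted relative to DMSO control.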

Outcome and AC50 data for eight molecules are collected here from PubChem BioAssay (EPA / NIEHS).

Inconclusive results are not listed. Calls of active or inactive are those of the source. Rule for the calls, unless noted: active = hit-call score of the fitted dose curve at least 0.9, where 1 is the maximum; inactive = score below 0.9.

Sequence of human Retinoic Acid Receptor gamma (RARg), RARG (gene 5916) (P13631 whole entry, looked up, the tested form may be a part): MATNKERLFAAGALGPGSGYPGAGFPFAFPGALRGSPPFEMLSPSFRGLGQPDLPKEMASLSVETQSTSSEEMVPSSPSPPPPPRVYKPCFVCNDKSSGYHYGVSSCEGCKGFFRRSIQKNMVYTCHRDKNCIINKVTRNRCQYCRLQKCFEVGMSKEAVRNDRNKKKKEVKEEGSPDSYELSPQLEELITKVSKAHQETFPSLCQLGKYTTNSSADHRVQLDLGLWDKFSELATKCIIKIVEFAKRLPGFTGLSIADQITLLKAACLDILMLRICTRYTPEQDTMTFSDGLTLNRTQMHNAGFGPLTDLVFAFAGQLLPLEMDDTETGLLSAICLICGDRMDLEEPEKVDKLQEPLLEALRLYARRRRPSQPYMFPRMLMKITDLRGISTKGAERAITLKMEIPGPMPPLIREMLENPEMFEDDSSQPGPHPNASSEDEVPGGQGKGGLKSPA
Sequence of Peroxisome proliferator-activated receptor gamma (Homo sapiens) (P37231 whole entry, looked up, the tested form may be a part): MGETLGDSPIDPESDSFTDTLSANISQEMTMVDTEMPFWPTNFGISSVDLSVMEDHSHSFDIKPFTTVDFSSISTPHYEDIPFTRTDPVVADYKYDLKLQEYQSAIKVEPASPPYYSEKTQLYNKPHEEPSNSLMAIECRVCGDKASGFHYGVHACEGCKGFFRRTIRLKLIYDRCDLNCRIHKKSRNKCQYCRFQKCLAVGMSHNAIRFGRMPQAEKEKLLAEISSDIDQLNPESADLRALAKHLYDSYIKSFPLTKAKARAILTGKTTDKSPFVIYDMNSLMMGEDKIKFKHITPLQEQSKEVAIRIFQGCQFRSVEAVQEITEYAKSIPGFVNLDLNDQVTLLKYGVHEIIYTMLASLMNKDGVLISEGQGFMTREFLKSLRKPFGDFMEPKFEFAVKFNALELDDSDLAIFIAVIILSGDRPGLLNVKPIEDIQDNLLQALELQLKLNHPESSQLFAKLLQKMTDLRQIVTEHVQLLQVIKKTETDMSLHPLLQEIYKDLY
Sequence of human Peroxisome Proliferator-activated Receptor alpha (PPARa), PPARA (gene 5465) (Q07869 whole entry, looked up): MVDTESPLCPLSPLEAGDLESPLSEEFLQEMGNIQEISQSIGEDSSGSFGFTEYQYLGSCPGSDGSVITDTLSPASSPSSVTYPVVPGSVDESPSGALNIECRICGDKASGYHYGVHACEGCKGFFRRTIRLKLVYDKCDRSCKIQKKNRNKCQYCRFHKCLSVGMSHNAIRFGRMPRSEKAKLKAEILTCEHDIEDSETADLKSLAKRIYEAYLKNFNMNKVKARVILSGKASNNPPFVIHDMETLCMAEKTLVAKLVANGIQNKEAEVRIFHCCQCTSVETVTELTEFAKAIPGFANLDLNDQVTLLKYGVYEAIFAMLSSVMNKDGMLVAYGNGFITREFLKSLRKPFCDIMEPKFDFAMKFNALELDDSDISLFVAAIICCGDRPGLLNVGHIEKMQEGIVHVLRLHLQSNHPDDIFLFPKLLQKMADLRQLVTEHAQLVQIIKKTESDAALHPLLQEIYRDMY
Sequence of Nuclear receptor subfamily 1 group I member 2 (Homo sapiens) (O75469 whole entry, looked up, the tested form may be a part): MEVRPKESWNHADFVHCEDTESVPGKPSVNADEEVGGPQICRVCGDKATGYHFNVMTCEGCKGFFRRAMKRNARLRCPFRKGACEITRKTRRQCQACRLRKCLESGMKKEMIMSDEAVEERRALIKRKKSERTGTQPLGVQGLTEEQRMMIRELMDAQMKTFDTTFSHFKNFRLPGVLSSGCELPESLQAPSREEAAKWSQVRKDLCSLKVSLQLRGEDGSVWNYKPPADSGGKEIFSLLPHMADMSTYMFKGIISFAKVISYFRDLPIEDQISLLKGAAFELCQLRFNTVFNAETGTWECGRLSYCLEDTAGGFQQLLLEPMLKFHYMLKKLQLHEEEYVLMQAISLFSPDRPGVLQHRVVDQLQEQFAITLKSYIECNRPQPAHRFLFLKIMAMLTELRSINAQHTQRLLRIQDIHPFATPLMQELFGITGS
Sequence of Retinoic acid receptor alpha (Homo sapiens) (P10276 whole entry, looked up, the tested form may be a part): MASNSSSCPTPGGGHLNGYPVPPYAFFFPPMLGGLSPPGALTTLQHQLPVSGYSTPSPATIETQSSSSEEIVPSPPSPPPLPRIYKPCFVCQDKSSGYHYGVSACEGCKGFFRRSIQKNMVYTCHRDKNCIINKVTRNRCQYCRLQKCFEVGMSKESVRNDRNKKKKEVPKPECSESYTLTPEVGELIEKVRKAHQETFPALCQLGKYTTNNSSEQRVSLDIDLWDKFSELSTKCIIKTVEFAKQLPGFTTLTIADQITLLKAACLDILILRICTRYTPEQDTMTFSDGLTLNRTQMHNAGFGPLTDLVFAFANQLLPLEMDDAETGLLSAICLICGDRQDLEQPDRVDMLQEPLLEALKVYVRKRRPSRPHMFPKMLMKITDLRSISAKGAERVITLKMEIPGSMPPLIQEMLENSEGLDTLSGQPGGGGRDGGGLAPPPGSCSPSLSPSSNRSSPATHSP
Sequence of human Peroxisome Proliferator-activated Receptor delta (PPARd), PPARD (gene 5467) (Q03181 whole entry, looked up, the tested form may be a part): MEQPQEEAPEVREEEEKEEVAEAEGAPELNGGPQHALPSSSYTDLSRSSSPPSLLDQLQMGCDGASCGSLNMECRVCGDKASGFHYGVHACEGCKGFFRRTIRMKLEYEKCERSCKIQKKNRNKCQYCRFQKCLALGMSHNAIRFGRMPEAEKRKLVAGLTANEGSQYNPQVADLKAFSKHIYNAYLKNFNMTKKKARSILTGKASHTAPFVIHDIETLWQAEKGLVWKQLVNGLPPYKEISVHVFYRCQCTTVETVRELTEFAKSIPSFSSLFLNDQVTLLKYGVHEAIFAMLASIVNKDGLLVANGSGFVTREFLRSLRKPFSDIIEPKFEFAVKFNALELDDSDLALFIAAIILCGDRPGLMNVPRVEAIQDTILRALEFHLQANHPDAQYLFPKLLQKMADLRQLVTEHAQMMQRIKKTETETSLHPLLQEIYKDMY
Sequence of Cellular tumor antigen p53 (Homo sapiens) (P04637 whole entry, looked up): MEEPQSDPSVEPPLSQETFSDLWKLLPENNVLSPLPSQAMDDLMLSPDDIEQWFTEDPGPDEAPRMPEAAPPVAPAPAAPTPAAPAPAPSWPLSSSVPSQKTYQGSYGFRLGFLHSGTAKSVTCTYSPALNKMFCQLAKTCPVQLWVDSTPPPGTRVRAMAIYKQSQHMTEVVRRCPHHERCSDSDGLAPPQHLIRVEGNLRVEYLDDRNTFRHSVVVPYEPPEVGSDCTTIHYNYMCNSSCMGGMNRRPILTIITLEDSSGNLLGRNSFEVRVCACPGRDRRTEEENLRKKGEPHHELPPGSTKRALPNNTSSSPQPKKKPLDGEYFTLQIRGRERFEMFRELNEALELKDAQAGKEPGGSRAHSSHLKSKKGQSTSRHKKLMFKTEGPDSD
Sequence of Myc proto-oncogene protein (Homo sapiens) (P01106 whole entry, looked up): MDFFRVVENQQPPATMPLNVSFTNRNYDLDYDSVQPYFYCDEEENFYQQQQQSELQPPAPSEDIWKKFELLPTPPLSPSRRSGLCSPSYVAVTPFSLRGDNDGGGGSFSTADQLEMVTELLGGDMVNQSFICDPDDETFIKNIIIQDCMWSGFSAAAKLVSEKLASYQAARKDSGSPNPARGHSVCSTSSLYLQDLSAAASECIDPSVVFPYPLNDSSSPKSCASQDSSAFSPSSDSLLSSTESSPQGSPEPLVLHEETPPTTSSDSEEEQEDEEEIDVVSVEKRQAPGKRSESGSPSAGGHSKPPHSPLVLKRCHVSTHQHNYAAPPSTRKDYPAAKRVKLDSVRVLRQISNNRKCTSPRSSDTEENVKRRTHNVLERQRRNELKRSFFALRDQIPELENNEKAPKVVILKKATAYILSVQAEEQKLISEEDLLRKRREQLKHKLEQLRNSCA
Sequence of human RAR-related Orphan Receptor beta (RORb), RORB (gene 6096) (Q92753 whole entry, looked up, the tested form may be a part): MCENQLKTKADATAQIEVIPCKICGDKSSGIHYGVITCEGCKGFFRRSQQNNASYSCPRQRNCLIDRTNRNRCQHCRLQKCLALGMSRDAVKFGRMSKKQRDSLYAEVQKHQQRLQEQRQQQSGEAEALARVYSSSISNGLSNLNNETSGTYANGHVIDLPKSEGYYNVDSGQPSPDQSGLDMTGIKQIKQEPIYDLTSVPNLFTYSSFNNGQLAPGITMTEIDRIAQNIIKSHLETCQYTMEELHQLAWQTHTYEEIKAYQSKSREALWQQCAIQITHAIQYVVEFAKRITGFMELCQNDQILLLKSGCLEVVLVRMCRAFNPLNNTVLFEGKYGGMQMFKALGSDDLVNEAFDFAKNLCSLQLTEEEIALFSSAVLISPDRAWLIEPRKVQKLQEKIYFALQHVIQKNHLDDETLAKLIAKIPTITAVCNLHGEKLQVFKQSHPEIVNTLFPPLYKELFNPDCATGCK
Sequence of human Retinoic Acid Receptor beta (RARb), RARB (gene 5915) (P10826 whole entry, looked up): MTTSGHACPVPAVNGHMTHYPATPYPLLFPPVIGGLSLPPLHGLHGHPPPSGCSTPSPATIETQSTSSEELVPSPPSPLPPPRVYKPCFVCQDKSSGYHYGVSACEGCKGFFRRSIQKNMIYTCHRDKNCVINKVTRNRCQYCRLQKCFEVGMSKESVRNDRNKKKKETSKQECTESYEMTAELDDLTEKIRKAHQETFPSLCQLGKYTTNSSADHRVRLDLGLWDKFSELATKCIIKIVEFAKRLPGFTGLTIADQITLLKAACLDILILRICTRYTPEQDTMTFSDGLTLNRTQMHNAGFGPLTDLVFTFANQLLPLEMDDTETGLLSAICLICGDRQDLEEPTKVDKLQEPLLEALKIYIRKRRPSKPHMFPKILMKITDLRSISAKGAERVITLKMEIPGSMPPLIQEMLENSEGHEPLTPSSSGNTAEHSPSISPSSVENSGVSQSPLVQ

In the case of `O=C(Cc1ccccc1)OCCc1ccccc1`, the molecule was called inactive in assay [1], in assay [2], in assay [3], in assay [4], in [5] and in [6]. The outcome in assay [7], in assay [8], in assay [9], in [10], in assay [11] and in [12] was inactive. The result in assay [13], in assay [14], in assay [15] and in assay [16] was inactive.

Take `CCC(C)(C#N)N=NC(C)(C#N)CC` (stereo not drawn): the result in assay [1], in assay [2], in assay [3], in assay [4], in assay [5] and in assay [6] was inactive. Further, the outcome in [7], in assay [8], in [9], in assay [10], in assay [11] and in [13] was inactive. Moreover, the result in assay [14], in [15], in [17] and in assay [18] was inactive.

The AC50 is the midpoint of the concentration-response curve, whichever way the signal moves. For `CCOC(=O)CC(=O)CCl`, the molecule was classed as inactive in assay [1], in assay [2], in assay [7], in assay [11], in assay [13] and in [18]. Moreover, the half-maximal activity concentration (AC50) in assay [3] is 56.8 µM (active); in [4] it was 181 µM (active); in assay [5], 24.3 µM (active); in assay [6] it was 148 µM (active); in assay [8], 0.0141 µM (active); in [9], 20 µM (active). In addition, the AC50 was 20 µM (active) in [10], 20 µM (active) in assay [14] and 22 µM (active) in [15].

For the molecule `NC(=O)CCl`, the result in [1], in assay [2], in [3], in assay [5], in assay [6] and in assay [7] was inactive. Further, the result in [8], in [9], in [10], in assay [11], in assay [12] and in assay [13] was inactive. In addition, the molecule was classed as inactive in assay [19], in assay [20], in assay [14], in assay [15], in assay [17] and in [16]. Further, in [18], the outcome was inactive. Further, in [4], the AC50 was 78.2 µM (active).

`C[C@H]1C(=O)O[C@@H]2CCN3CC=C(COC(=O)[C@](C)(O)[C@]1(C)O)[C@H]23`: the molecule was called inactive in assay [1], in assay [2], in [3], in [4], in [5] and in assay [6]. Also, the outcome in [11], in assay [12], in assay [19], in assay [15] and in [17] was inactive.

Consider `O=C(O)COc1ccc(Cl)cc1`, for which the result in [1], in assay [2], in assay [3], in assay [4], in [5] and in [6] was inactive. Further, the outcome in assay [11], in assay [12] and in assay [15] was inactive.

On to `CCCCOC(C)=O`, for which the call in assay [1], in assay [2], in [3], in assay [4], in assay [5] and in assay [6] was inactive. Further, the molecule was called inactive in assay [11], in [12], in assay [20], in [15], in assay [17] and in assay [16]. Moreover, in [18], the molecule was called inactive.

Turning to `O=C1c2ccccc2C(=O)C1C(=O)C(c1ccccc1)c1ccc(Cl)cc1` (stereo not drawn), the outcome in assay [1], in assay [6], in assay [11], in assay [12], in [16] and in assay [18] was inactive. The AC50 is 27.1 µM (active) in [2]; 26.3 µM (active) in assay [3]; 3.96 µM (active) in assay [4]; 6.7 µM (active) in [5]; 26.1 µM (active) in assay [20]; 3.11 µM (active) in assay [15]. The AC50 in assay [17] is 2.45 µM (active).
